Data as given in PubChem BioAssay AID720724 (Broad Institute, 2013).
Measured potencies and affinities stand elsewhere. Values without a mark were called inactive.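 How the source made its calls: active means signal falls with a fitted half-maximal dose at most twice the top dose, in every run; inconclusive means steady partial drop, poor fit, or runs disagree; inactive means flat, rising or too weak in every run.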

Assay: EF1alpha-driven Renilla reporter with control 3'UTR suppression – Clone20-Shn3RL cells, dual-Glo, cherry-pick, set 2, counter-screen for Shn3 3'UTR targeting project, dose response (AID 720724)
Conditions: renilla luciferase luminescence, 24 h; series mostly up to 35 µM; activity change, negative = inhibition: at the top concentration

SMILES	activity change, negative = inhibition
Oc1ccc(-c2n[nH]c(C(F)(F)F)c2-c2ccccc2)c(O)c1	-42.5%
CCN(CC)c1ccc(NC(=O)CN2C(=O)CSc3ncccc32)c(C)c1	-30%
O=C(NCCc1ccccc1)c1ccc2c(c1)OCCO2	0%
COc1ccccc1NS(=O)(=O)c1cc(NC(=O)c2ccc(Cl)nc2)ccc1Cl	-30%
Cc1cccc(CSc2cccc3cccnc23)c1	33.3%
Fc1ccc(-n2nnnc2-c2cnc(-c3cccs3)nc2C(F)(F)F)cc1	-25%
Cc1ccccc1OCCOC(=O)c1cc(S(=O)(=O)N2CCCCC2)ccc1N1CCOCC1	-30%
CC(C)(C)C(=O)Nc1cc2nn(-c3ccccc3)nc2cc1Cl	-20%
COc1ccc(C(=O)Nc2nc3ccccc3s2)c(OC)c1	87.5%
Cc1cc(S(=O)(=O)NCc2ccncc2)c(C)cc1Br	25%
COc1cc(NC(=O)c2cccc3c(-c4cccnc4)coc23)cc(OC)c1OC	-20%
O=C(O)c1cccc(COc2ccccc2Cl)c1	-12.5%
O=C(c1n[nH]c(=O)c2ccccc12)N1CCN(C2c3ccccc3-c3ccccc32)CC1	-29.2%
CCCCN1CC(COCc2ccccc2)Oc2cccc(Oc3ccc(C(C)C)cc3)c2S1(=O)=O (centres undefined)	-36.7%
O=C(CN1C(=O)c2ccccc2S1(=O)=O)c1ccc(Cl)cc1Cl	-25%
CCN(CC)Cc1c(O)ccc2c1O/C(=C\C=C\c1ccccc1)C2=O	-25%
CCOc1ccc(N(C)S(=O)(=O)c2cc(-c3cc(C)no3)ccc2C(C)C)cc1	-20%

SMILES	activity change, negative = inhibition
Cc1ccc(NC(=O)c2cc(S(=O)(=O)NCCC3=CCCCC3)ccc2F)cc1F	-40%
Cn1nc(CC(=O)Nc2ccc3c(c2)OCCO3)c2ccccc2c1=O	-22.5%
Cc1cccc(NS(=O)(=O)c2ccc(C3CCCCC3)cc2)c1	10%
CCCCOCCCNc1ncnc2c1[nH]c1ccccc12	-8.33%
CCOC(=O)C1CCCN(S(=O)(=O)c2ccc(S(=O)(=O)N3CCCC3)cc2)C1 (centres undefined)	-42.5%
CC(C)CCOc1cccc(OCC(=O)Nc2ccncc2)c1	-30%
CCOC(=O)N1CCN(c2ccc(S(=O)(=O)N(Cc3ccccc3)Cc3ccccc3)cn2)CC1	10%
O=C(CSc1nnc(-c2cccnc2)s1)Nc1ccnc2ccccc12	-22.5%
CCOC(=O)c1oc2ccc(S(=O)(=O)n3nc(-c4ccc(OC)cc4)cc3N)cc2c1C	2.5%
CCSc1nnc(NC(=O)c2nc(S(=O)(=O)Cc3ccc(F)cc3)ncc2Cl)s1	-25%
OCCCNc1nccc(-c2cc(Nc3cccc(Cl)c3)ncn2)n1	-20%
CCn1c(C)cc(C(=O)COC(=O)c2ccccc2[N+](=O)[O-])c1C	-12.5%
COc1ccc(-n2ncc3c(N4CCCCC4)ncnc32)cc1	-12.5%
COc1cccc(-n2c(C)nc3c(cnn3-c3ccc(Cl)cc3)c2=O)c1	-25%
COc1ccc(NS(=O)(=O)c2ccc(OC)c(N(C)S(=O)(=O)c3ccc(Cl)cc3)c2)cc1	-10%
O=C(Nc1ccc(Cl)cc1)c1cc(S(=O)(=O)N2CCOCC2)cs1	-32.5%
O=C(Nc1ccc(N2CCOCC2)cc1)c1ccc(Cl)c(S(=O)(=O)N2CCCC2)c1	-12.5%
